Shown are actives, neighbours in structure and some others; about 7.3% of the full set was active somewhere.
ELG1 genotoxic = induces genotoxicity in HEK293T cells with luciferase-tagged ELG1; 330,000 tested, 1.3% active; Potency, µM (highest dose often 46 µM), without a hit: at the top dose activity change, positive = activation, usual class: activators; HEK293T ELG1-luciferase reporter, luminescence, 16 h; also: % of control where 0% means no effect; nearly all actives have a fitted effect of over 60% in size
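Reporter readout depends on ELG1 protein level, which increases with genetic stress. After 16 hr compound exposure at 37 °C, luciferase activity was quantified using ONE-Glo.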
FLuc modulator = inhibits or activates purified firefly luciferase, miR-21 counter-screen; P08659; purified FLuc, Km substrates, luminescence inhibition; Potency, µM (series often up to 57.5 µM), without a hit: at the top dose activity change, negative = inhibition, hits mostly inhibitors; 360,000 tested, 6.9% active; AID 588342;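 also: plate controls were vehicle for no effect and reference inhibitor for full effect; nearly all actives have a fitted effect of over 55% in size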
Target sequence (P08659 whole entry, looked up): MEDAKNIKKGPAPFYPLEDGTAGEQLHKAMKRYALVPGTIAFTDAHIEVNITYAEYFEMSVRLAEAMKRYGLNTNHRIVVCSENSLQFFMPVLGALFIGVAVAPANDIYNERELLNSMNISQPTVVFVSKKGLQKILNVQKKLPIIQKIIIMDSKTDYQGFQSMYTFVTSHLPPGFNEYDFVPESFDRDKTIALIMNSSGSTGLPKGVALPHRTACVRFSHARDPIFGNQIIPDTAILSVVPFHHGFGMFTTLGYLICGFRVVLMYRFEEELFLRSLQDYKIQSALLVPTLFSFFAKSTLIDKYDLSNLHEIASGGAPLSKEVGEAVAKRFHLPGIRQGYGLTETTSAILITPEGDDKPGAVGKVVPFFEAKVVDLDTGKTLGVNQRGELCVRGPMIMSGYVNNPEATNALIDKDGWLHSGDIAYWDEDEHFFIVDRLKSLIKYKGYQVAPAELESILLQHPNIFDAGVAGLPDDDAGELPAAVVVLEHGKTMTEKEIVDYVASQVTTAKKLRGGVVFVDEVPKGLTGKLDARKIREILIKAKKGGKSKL
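Purified P. pyralis luciferase, 10 nM final, with Km-level 10 uM D-luciferin and 10 uM ATP in 50 mM Tris acetate pH 7.5, 10 mM Mg acetate, 0.01% Tween-20, 0.05% BSA; 6-point qHTS titration about 60 µM downward; luminescence read.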
Luc counter = counter-screen: inhibitors of Kinase-Glo firefly luciferase; Q27757; Kinase-Glo luciferase, ATP luminescence, 8 min; Potency, µM (highest dose often 38.3 µM), for the others: top-dose activity change, negative = inhibition, hits mostly inhibitors; AID 1379; 200,000 tested, 0.28% active; also: % is scaled to controls: 0 for no effect and ±100 for the full control effect; nearly all actives have a fitted effect of over 60% in size
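Kinase-Glo luciferase light output from ATP and luciferin was measured with 10 uM ATP, within the enzyme's linear range. Buffer: 50 mM imidazole pH 7.2, 50 mM KCl, 7 mM MgCl2, 0.01% Tween 20, 0.05% BSA; luminescence read after 8 min at ambient temperature.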
NPC1 prom act = activators of NPC1 promoter; Huh7 NPC1 promoter luciferase reporter, 24 h; Potency, µM (highest dose often 9.22 µM), for inactives: at the highest dose activation, usual class: activators; 320,000 tested, 2.4% active; AID 485313; also: % of control where 0% means no effect; nearly all actives have a fitted effect of over 60% in size
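Huh7 reporter cells (NPC1 promoter driving luciferase) are dosed with compound for 24 h at 37 °C, 5% CO2; luciferase detection reagent is then added and luminescence measured after 10 min at ambient temperature.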
Rab9 promoter act = activates the Rab9 promoter | Huh7 Rab9 promoter-luciferase reporter, luminescence, 24 h | Potency, µM (doses to about 9.22 µM), without a hit: at the highest dose activation, negative = inhibition, usual class: activators | 320,000 tested, 2.8% active; also: % of control where 0% means no effect; nearly all actives have a fitted effect of over 60% in size
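Luminescence from Amplite-detected luciferase (10 minutes, ambient) reports Rab9 promoter activation. Before that, stable Rab9-luciferase Huh7 cells (1500/well, reduced-serum OP-MEM I plus 10% FBS) were exposed to compound for 24 hours at 37C.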
SMN2 splice enh = enhancers of SMN2 splice variant expression; Potency, µM (titrated, usually from 46.1 µM), for inactives: at the top dose activity change, positive = activation, usual class: activators; 210,000 tested, 2.8% active; HEK293 SMN2-luciferase splicing reporter, luminescence, 30-36 h; also: % of control where 0% means no effect; nearly all actives have a fitted effect of over 55% in size
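HEK293 cells carry an SMN2 minigene-luciferase reporter in which exon 7 inclusion puts luciferase in frame. Cells were seeded at 2000 cells/well, attached for 10-12 hours, then exposed to compounds for 30-36 hours at 37C before ONE-Glo luminescence.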
Starred values were filed as active, the others as inactive; u = inconclusive; x = no result shown; [ ] = remark or other dose. Calls follow the shape of the dose curve; as a rule, active = well fitted curve in the direction sought with a large enough effect; inconclusive = small, poorly fitted or top-dose-only effect, or another doubt; inactive = no such curve, though single readings can be large; an effect the other way counts as inactive or inconclusive. Potency is read from the fitted curve at half-maximal effect.

SMILES	ELG1 genotoxic	FLuc modulator	Luc counter	NPC1 prom act	Rab9 promoter act	SMN2 splice enh
O=C(c1cccc(F)c1)N1CCc2ccccc2C1	12%	u	5%	2%	18%	u
Cn1cccc1C1C(C#N)=C(N)OC2=C1C(=O)CCC2 (stereo not drawn)	1%	0%	x	-5%	10%	x
CCc1nc(OCc2ccco2)c2sc3nc4c(cc3c2n1)COC(C)(C)C4	-2%	-20%	-3%	-1%	0%	x
Cc1ccc(C(=O)N/C(=C/c2ccco2)C(=O)OCN2C(=O)c3ccccc3C2=O)cc1	2%	11µM*	-4%	-2%	-3%	-1%[1.84 µM]
Cc1sc2ncnc(N/N=C/c3ccc(O)cc3)c2c1C	8%	19µM*	0%	-7%	-6%	0%
Cc1nc(N2CCN(C(=O)c3ccco3)CC2)c(C#N)c2c1CCCC2	-3%	-6%	x	0%	16%	x
CCOC(=O)c1ccc2c(c1)[nH]c(=S)n2CC	21µM*	19µM*	-2%	18%	u	x
O=C1C(C2=NC(c3ccccn3)C3C(=O)N(c4ccc(Cl)cc4Cl)C(=O)C23)=C(O)c2ccccc21 (stereo not drawn)	0%	6%	x	-8%	-23%	x
C/C(=N\NC1=NCCN1)c1ccc(Cl)cc1	0%	3%	x	-4%	-3%	x
CC(C)(C)c1ccc(OCc2ccc(C(=O)N/N=C/c3ccc([N+](=O)[O-])cc3)o2)cc1	2%	u	-5%	1.6µM*	u	20%
COc1ccc(OC)c(NC(=O)Nc2ccc3c(c2)CCC3)c1	-5%	27µM*	x	2%	1%	x
CCCOc1ccc(/C=c2\sc3ncnn3c2=O)cc1	1%	-18%	-2%	-7%	-1%	x
NS(=O)(=O)c1ccc(C(=O)Nc2ccc(-c3nc4cccnc4s3)cc2)cc1	u	12µM*	x	1.4µM*	1.4µM*	x
COc1cccc(NC(=S)N2CCc3cc(OC)c(OC)cc3C2COc2ccc3c(C)cc(=O)oc3c2)c1 (stereo not drawn)	1%	7%	0%	-7%	1%	10%
CCC1(c2ccccc2)NC(=O)N(CC(=O)N(c2ccccc2)C2CCS(=O)(=O)C2)C1=O (stereo not drawn)	-1%	x	x	x	x	x
COc1cccc(-c2ccc3c(N)c(C(=O)Nc4cc(C(F)(F)F)ccc4OC)sc3n2)c1	x	-3%	x	x	x	-5%
Nc1nc2sc3c(c2cc1C(=O)N1CCOCC1)CCCC3	3%	17µM*	-3%	8%	10%	4%
COc1ccc2nc(NC(=O)CSCC(=O)Nc3cc(C)on3)sc2c1	u	17µM*	x	u	5µM*	x
Cc1ccc(SCC(=O)Nc2cc([N+](=O)[O-])ccc2O)cc1	-6%	17µM*	0%	4%	7%	x
N#CC1=C(N)NC(SCC(=O)c2ccc(Br)cc2)=C(C#N)C12CCCCC2	-10%	0%	-3%	-2%	-13%	-28%
Cc1cc(/C=C2\NC(=S)N(C)C2=O)ccc1N1CCCC1	u	7.6µM*	0%	u	3.5µM*	x
Cc1ccc(OCC(=O)N/N=C/c2cn(C)c3ccccc23)cc1	4%	11µM*	x	3%	11%	x
COC(=O)c1ccc2nc(NC(=O)C3CC3)sc2c1	u	19µM*	x	2.2µM*	u	x
O=C1c2ccccc2CCc2ccc(Br)cc21	5%	u	x	0%	-2%	x
COc1ccc(NC(=O)c2ccc3c(c2)C(=O)N(CC2CCCO2)C3=O)cc1 (stereo not drawn)	-1%	u	x	-7%	-5%	x
SMILES	ELG1 genotoxic	FLuc modulator	Luc counter	NPC1 prom act	Rab9 promoter act	SMN2 splice enh
O=C(Nc1cccc([N+](=O)[O-])c1)c1ccc2nsnc2c1	-1%	-27%	x	-1%	-1%	x
Cc1cccc(OCC(=O)NCCCNC(=O)c2cccnc2)c1	3%	1%	x	0%	0%	x
S=C(NCCc1ccccn1)NC1CCCCC1	u	u	0%	u	u	11µM*
CCOC(=O)C(Cc1c[nH]c2ccccc12)NC(=O)COc1ccc(CC)cc1 (stereo not drawn)	x	-21%	x	x	x	-11%
O=C(Nc1ccccc1OC(F)F)c1cc2c(s1)CCC2	9%	21µM*	-2%	9%	17%	25%
COc1cccc(NC(=O)Cc2ccccc2)c1	12%	-19%	12%	11%	2%	-18%
O=C(CCc1ccccc1)NCCC1=CCCCC1	13%	u	0%	2%	3%	6%
Cc1ccc(O)c(C2=Nc3ccccc3C2(C)C)c1	u	12µM*	-6%	29%	u	11%
COc1cc2nc(NC(=O)c3ccc(Cl)cc3)sc(=O)c2cc1OC	6%	0%	x	7%	0%	x
CC(=O)c1cccc(Nc2ccc(-c3ccccc3F)nn2)c1	13%	5.4µM*	0%	2.8µM*	2.2µM*	11µM*
O=C(CCC(=O)Nc1ccccc1Cl)NN=C1CCCC1	-1%	-1%	x	-3%	2%	x
Cc1cccc(S(=O)(=O)Nc2nc3ccccc3nc2Nc2ccc3c(c2)OCO3)c1	-8%	-8%	1%	-5%	-14%	-74%
COc1ccc(NC(=O)CSc2nnc(C3CCCCC3)n2-c2ccccc2)cc1	-3%	7%	-9%	3%	7%	16%
CC1CC(C)CN(C(=O)c2cc3cc(Br)cc(Br)c3o2)C1 (stereo not drawn)	u	17µM*	3%	15%	17%	11%
CN(C)c1c(F)cc(-c2nn[nH]n2)cc1F	15%	15µM*	x	1%	4%	x
NC(=O)C1CCN(c2ncnc3c(-c4ccccc4)nsc23)CC1	13%	11µM*	3%	3.5µM*	3.5µM*	12%
Cc1c(/N=C(\[O-])Nc2ccc(Br)cc2)sn[n+]1C	0.37µM*	1.1µM*	x	0.28µM*	0.1µM*	x
Cc1cccc(NS(=O)(=O)c2cccc(C(=O)NCc3ccccc3CN3CCOCC3)c2)c1	-7%	x	x	1%	-4%	x
O=C(COc1ccccc1)Nc1cc(Cl)ccc1Cl	20%	u	x	15%	4%	x
Cc1ccc(CONC(=O)c2ccc(Cl)cc2)cc1	u	u	x	0%	u	x
CCC(CC)c1nnc(NC(=O)[C@@H](NC(=O)c2cccc(C)c2)C(C)C)s1	-2%	1%	2%	-3%	-3%	-7%
Cc1ccc(C)c(S(=O)(=O)c2cnc(SCC(=O)Nc3ccc(F)cc3F)[nH]c2=O)c1	x	u	x	x	x	-2%
Cn1c(-c2ccc(C=O)s2)nc2ccccc21	15µM*	u	-15%	-2%	1%	25%
Cc1cccc(NC(=O)c2cccc(NC(=O)c3ccccc3)c2)n1	-7%	21µM*	x	0%	14%	x
CCCCOC(=O)c1ccc(NC(=O)c2cc(Cl)c(Cl)cc2C(=O)O)cc1	4%	21µM*	4%	0%	-7%	x
Cc1ccc(C2/C(=C(\O)c3cnn(-c4ccccc4)c3C)C(=O)C(=O)N2CCN(C)C)o1 (stereo not drawn)	0%	-13%	0%	u	u	-23%

Screens from PubChem BioAssay.
